# In PubChem BioAssay AID1508601 (ICCB-Longwood Screening Facility, Harvard Medical School, 2020):
# Hit rate of the full screen: of about 5,700 compounds, about 85 (1%) were called active. This is one part of a sample in which actives are shown more often than they occur. No stated cut-off is given here; in the data, active means p53-positive nuclei above about 36% (passing the limit was not always enough); inactive means the rest.
# How the values were obtained:
# [1] = nuclear p53 accumulation, HPV+ cells – imaging, p53-positive nuclei imaging, 24 h, 48 h (AID 1508601); conditions: 24/48 h
# [2] = biological target: Cellular tumor antigen p53 (Homo sapiens) (UniProt P04637); assay: as above; conditions: 24/48 h, stronger effect = higher value
# Sequence of Cellular tumor antigen p53 (Homo sapiens) (P04637 whole entry, looked up): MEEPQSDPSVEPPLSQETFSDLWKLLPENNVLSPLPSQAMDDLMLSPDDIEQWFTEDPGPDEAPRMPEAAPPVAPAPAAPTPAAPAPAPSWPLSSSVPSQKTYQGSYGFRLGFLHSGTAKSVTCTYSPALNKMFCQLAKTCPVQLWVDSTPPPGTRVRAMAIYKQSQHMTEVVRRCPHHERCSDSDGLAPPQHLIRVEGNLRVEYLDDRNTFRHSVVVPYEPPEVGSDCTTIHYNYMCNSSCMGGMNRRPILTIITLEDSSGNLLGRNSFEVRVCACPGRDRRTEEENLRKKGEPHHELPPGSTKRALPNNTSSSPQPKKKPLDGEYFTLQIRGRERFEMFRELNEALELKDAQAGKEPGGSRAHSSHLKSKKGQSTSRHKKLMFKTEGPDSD
# [3] = measured here: cell number at 24 h, concentration not given here
# [4] = measured here: cell number at 48 h, concentration not given here
# [5] = measured here: p53 positive nuclei at 24 h, concentration not given here
# [6] = measured here: cell number at 24 h, Library stock concentration: 80 uM
# [7] = measured here: cell number at 24 h, Library stock concentration: 400 uM
# [8] = measured here: cell number at 24 h, Library stock concentration: 2 mM
# [9] = measured here: cell number at 24 h, Library stock concentration: 3.33 mM
# [10] = measured here: cell number at 24 h, Library stock concentration: 10 mM
# [11] = measured here: cell number at 48 h, Library stock concentration: 80 uM
# [12] = measured here: cell number at 48 h, Library stock concentration: 400 uM
# [13] = measured here: cell number at 48 h, Library stock concentration: 2 mM
# [14] = measured here: cell number at 48 h, Library stock concentration: 3.33 mM
# [15] = measured here: cell number at 48 h, Library stock concentration: 10 mM
# [16] = Library stock concentration: 80 uM
# [17] = Library stock concentration: 400 uM
# [18] = Library stock concentration: 2 mM
# [19] = Library stock concentration: 3.33 mM
# [20] = Library stock concentration: 10 mM
# [21] = measured here: p53 positive nuclei at 24 h, Library stock concentration: 80 uM
# [22] = measured here: p53 positive nuclei at 24 h, Library stock concentration: 400 uM
# [23] = measured here: p53 positive nuclei at 24 h, Library stock concentration: 2 mM
# [24] = measured here: p53 positive nuclei at 24 h, Library stock concentration: 3.33 mM
# [25] = measured here: p53 positive nuclei at 24 h, Library stock concentration: 10 mM
smiles,measurement,setting,value
COc1ccc(CNCC2COCCO2)cc1OC (stereo unspecified),"nuclei count, normalised",[1]; [3],101%
same,"nuclei count, normalised",[1]; [4],103%
same,"p53-positive nuclei, normalised",[2]; concentration not given here,0.0897% (inactive)
same,"p53-positive nuclei, normalised",[2]; [5],0.164%
O=C(NOCC(O)CO)c1ccc(F)c(F)c1Nc1ccc(I)cc1F (stereo unspecified),"nuclei count, normalised",[1]; [6],110%
same,"nuclei count, normalised",[1]; [7],101%
same,"nuclei count, normalised",[1]; [8],91.9%
same,"nuclei count, normalised",[1]; [9],96.8%
same,"nuclei count, normalised",[1]; [10],99.9%
same,"nuclei count, normalised",[1]; [11],106%
same,"nuclei count, normalised",[1]; [12],104%
same,"nuclei count, normalised",[1]; [13],95.8%
same,"nuclei count, normalised",[1]; [14],97.9%
same,"nuclei count, normalised",[1]; [15],95.8%
same,"p53-positive nuclei, normalised",[2]; [16],-0.174% (inactive)
same,"p53-positive nuclei, normalised",[2]; [17],-0.189% (inactive)
same,"p53-positive nuclei, normalised",[2]; [18],0.0424% (inactive)
same,"p53-positive nuclei, normalised",[2]; [19],-0.685% (inactive)
same,"p53-positive nuclei, normalised",[2]; [20],0.268% (inactive)
same,"p53-positive nuclei, normalised",[2]; [21],0.00674%
same,"p53-positive nuclei, normalised",[2]; [22],0.0842%
same,"p53-positive nuclei, normalised",[2]; [23],-0.07%
same,"p53-positive nuclei, normalised",[2]; [24],-0.375%
same,"p53-positive nuclei, normalised",[2]; [25],0.0144%
O=Nc1c(O)[nH]c2c(Cl)c(Cl)ccc12,"nuclei count, normalised",[1]; [6],111%
same,"nuclei count, normalised",[1]; [7],99.5%
same,"nuclei count, normalised",[1]; [8],83.2%
same,"nuclei count, normalised",[1]; [10],73.5%
same,"nuclei count, normalised",[1]; [11],109%
same,"nuclei count, normalised",[1]; [12],99%
same,"nuclei count, normalised",[1]; [13],54.9%
same,"nuclei count, normalised",[1]; [15],33.7%
same,"p53-positive nuclei, normalised",[2]; [16],0.16% (inactive)
same,"p53-positive nuclei, normalised",[2]; [17],-0.101% (inactive)
same,"p53-positive nuclei, normalised",[2]; [18],48.3% (inactive)
same,"p53-positive nuclei, normalised",[2]; [20],84.3% (active)
same,"p53-positive nuclei, normalised",[2]; [21],0.217%
same,"p53-positive nuclei, normalised",[2]; [22],0.0912%
same,"p53-positive nuclei, normalised",[2]; [23],2.93%
same,"p53-positive nuclei, normalised",[2]; [25],8.66%
CC(C)C(=O)Oc1ccc(CO)cc1C(CCN(C(C)C)C(C)C)c1ccccc1 (stereo unspecified),"nuclei count, normalised",[1]; [9],113%
same,"nuclei count, normalised",[1]; [14],108%
same,"p53-positive nuclei, normalised",[2]; [19],-0.0601% (inactive)
same,"p53-positive nuclei, normalised",[2]; [24],-0.451%
CCCCC[C@H](O)/C=C/[C@@H]1[C@H](CCCCCCC(=O)O)[C@H](O)C[C@H]1O,"nuclei count, normalised",[1]; [3],103%
same,"nuclei count, normalised",[1]; [4],107%
same,"p53-positive nuclei, normalised",[2]; concentration not given here,-0.142% (inactive)
same,"p53-positive nuclei, normalised",[2]; [5],-0.0664%
O=C1Cc2c([nH]c3ccc(Br)cc23)-c2ccccc2N1,"nuclei count, normalised",[1]; [3],97.1%
same,"nuclei count, normalised",[1]; [4],104%
same,"p53-positive nuclei, normalised",[2]; concentration not given here,-0.0157% (inactive)
same,"p53-positive nuclei, normalised",[2]; [5],0.0601%
O=Nc1c(-c2c(O)[nH]c3cc(Br)ccc23)[nH]c2ccccc12,"nuclei count, normalised",[1]; [6],102%
same,"nuclei count, normalised",[1]; [7],111%
same,"nuclei count, normalised",[1]; [8],106%
same,"nuclei count, normalised",[1]; [9],116%
same,"nuclei count, normalised",[1]; [10],63.9%
same,"nuclei count, normalised",[1]; [3],104%
same,"nuclei count, normalised",[1]; [11],106%
same,"nuclei count, normalised",[1]; [12],106%
same,"nuclei count, normalised",[1]; [13],91.1%
same,"nuclei count, normalised",[1]; [14],101%
same,"nuclei count, normalised",[1]; [15],46.7%
same,"nuclei count, normalised",[1]; [4],113%
same,"p53-positive nuclei, normalised",[2]; [16],-0.018% (inactive)
same,"p53-positive nuclei, normalised",[2]; [17],0.858% (inactive)
same,"p53-positive nuclei, normalised",[2]; [18],4.32% (inactive)
same,"p53-positive nuclei, normalised",[2]; [19],1.69% (inactive)
same,"p53-positive nuclei, normalised",[2]; [20],89.3% (active)
same,"p53-positive nuclei, normalised",[2]; concentration not given here,0.377% (inactive)
same,"p53-positive nuclei, normalised",[2]; [21],-0.0496%
same,"p53-positive nuclei, normalised",[2]; [22],0.519%
same,"p53-positive nuclei, normalised",[2]; [23],1.14%
same,"p53-positive nuclei, normalised",[2]; [24],0.53%
same,"p53-positive nuclei, normalised",[2]; [25],71.9%
same,"p53-positive nuclei, normalised",[2]; [5],0.0936%
